# From PubChem BioAssay (NCATS)
# Where “and” joins values, the source holds several entries; their conditions need not be identical. Equal entries are not always repeated. Records with an inconclusive call do not appear. Values without a mark were called inactive. Calls of active or inactive are those of the source.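 How the source made its calls: active means dose-dependent loss of cell ATP signal giving a full or clear fitted curve, ranked by lower potency value; inconclusive means weak partial curve or response only at the top dose; inactive means no loss of viability signal.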
# Experiment: Cell Viability - Jurkat (AID 426);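 further: cells exposed to compound for 40 hours at 37 °C before ATP read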
# Settings: qHTS
# Outline: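 Cytotoxicity was scored as loss of cellular ATP, measured by luciferase-based luminescence, in Jurkat clone E6-1 cells after 40 h compound treatment; tamoxifen and doxorubicin served as positive controls.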
# Potency means the concentration at half of the fitted maximal effect.
row,Structure (SMILES),Potency
1,CCCN(CCC)C(=O)SCC,> 92 µM
2,COc1ccc2nc(N)sc2c1,> 92 µM
3,ClCCCl,> 92 µM
4,CCC(O)OC(O)CC (stereo unspecified),> 92 µM
5,C=Cc1ccccc1Cl,> 92 µM
6,c1ccc2c(c1)c1cccc3ccc4cccc2c4c31,> 92 µM
7,Cc1cccc([N+](=O)[O-])c1C,> 92 µM
8,CCCCCCCCO,> 92 µM
9,CC(C)=CCCC(C)CCO (stereo unspecified),> 92 µM
10,O=[N+]([O-])c1cccc(Cl)c1Cl,> 92 µM
11,CCO[Si](CCCN)(OCC)OCC,> 92 µM
12,Clc1cc(Cl)c(Cl)cc1Cl,> 92 µM
13,CCO,> 92 µM
14,C=CC(=O)OCCOCCOCCOCCOC(=O)C=C,6.78 µM (active) and 12.4 µM (active)
15,Clc1cc(Cl)c(Cl)c(Cl)c1Cl,> 92 µM
16,CCCCC(CC)CN (stereo unspecified),> 92 µM
17,O=NO,> 92 µM
18,c1ccc2c(c1)[nH]c1ccccc12,> 92 µM
19,OCCNCCO,> 92 µM
20,Nc1ccc(Cl)cc1Cl,> 92 µM
21,CCC(C)c1ccccc1O (stereo unspecified),> 92 µM
22,CC1=CC(C)(C)Nc2ccccc21,> 92 µM
23,CN(C)C=O,> 92 µM
24,Cc1ccc(N)c([N+](=O)[O-])c1,> 92 µM
25,CCCCOCCO,> 92 µM
26,CC(=O)OC/C=C(\C)CCC=C(C)C,> 92 µM
